Source: PubChem BioAssay
IMPase Li inh = qHTS Assay for Identifying the Cell-Membrane Permeable IMPase Inhibitors: Potentiation with Lithium | CHO-M1 cells, IP1 TR-FRET (IP-One), carbachol + lithium | Potency, µM (series often up to 59.4 µM), most hits filed as inhibitors | 210,000 tested, 0.35% active | AID 1457, 2008;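 further: IP1 builds up when IMPase is blocked and the TR-FRET signal falls; nearly all actives have a fitted effect of over 50% in size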
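Test compounds were applied to CHO-M1 cells previously cultured for 16–30 h at 2000 per well. A small lithium amount accompanied them; after 30 min at 37C, IP1 was quantified by TR-FRET.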
HPGD inh = qHTS Assay for Inhibitors of HPGD (15-Hydroxyprostaglandin Dehydrogenase); 15-hydroxyprostaglandin dehydrogenase [NAD(+)] (Homo sapiens), P15428; purified HPGD, NADH fluorescence kinetic, PGE2 substrate; Potency, µM, most hits filed as inhibitors; 150,000 tested, 4.3% active; active means well fitted inhibition curve with a large enough effect, not every such curve was filed as active; inconclusive means small, poorly fitted or top-dose-only effect, or another doubt; inactive means no such curve, though single readings can be large or run the other way
Target sequence (P15428 whole entry, looked up): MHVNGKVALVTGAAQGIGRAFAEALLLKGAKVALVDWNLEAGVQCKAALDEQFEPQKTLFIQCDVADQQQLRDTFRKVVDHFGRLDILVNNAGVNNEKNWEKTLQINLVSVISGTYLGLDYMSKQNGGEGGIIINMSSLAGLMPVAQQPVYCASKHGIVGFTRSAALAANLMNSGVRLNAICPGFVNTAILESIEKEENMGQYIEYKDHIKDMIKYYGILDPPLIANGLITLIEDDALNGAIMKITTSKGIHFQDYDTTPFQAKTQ
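NADH formation kinetics: reaction with 30 uM PGE2 and 1 mM NAD+ (final), 20 nM enzyme, Tris-HCl pH 8 with Tween 20, after 15 min compound preincubation at room temperature. Fluorescence change, last versus first of five reads.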
ALOX15B inhib = qHTS Assay for Inhibitors of 15-hLO-2 (15-human lipoxygenase 2); Potency, µM (titrated, usually from 57.1 µM), usual class: inhibitors; Polyunsaturated fatty acid lipoxygenase ALOX15B (Homo sapiens), O15296; 110,000 tested, 0.56% active; purified 15hLO-2, xylenol orange hydroperoxide absorbance; AID 881, 2007; further: nearly all actives have a fitted effect of over 60% in size
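Screening format was qHTS against 50 nM purified 15hLO-2 in Hepes pH 7.5 with detergent. Activity follows hydroperoxide formation from 45 uM arachidonic acid, measured as 573:405 nm absorbance ratio of the ferric-xylenol orange complex.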
PNC inhibitor = High Content Assay for Compounds that inhibit the Assembly of the Perinucleolar Compartment | AID 2417, 2010 | 140,000 tested, 3.1% active | activity change (PNC), negative = inhibition, % at 10 µM | PC3M PTB-GFP, PNC prevalence imaging, 16 h; hits give low values;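 active means readout at or below -70, meaning at least 70% loss of cells showing the perinucleolar compartment, a nuclear body marking cancer cells; inconclusive means readout between -30 and a set limit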
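Read-out is percentage of cells bearing a perinucleolar compartment, from automated 20x imaging of fixed, Hoechst-stained PC3M PTB-GFP cells. Cells were seeded 4 h, then exposed 16 h to compound (23 nl of library stock) in duplicate plates.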
IMPase inh = qHTS Assay for Identifying the Cell-Membrane Permeable IMPase Inhibitors. inhibition (IP1 accumulation), % at 46.1 µM. AID 901, 2007. 120,000 tested, under 10 active. CHO-M1 cells, IP1 accumulation, HTRF TR-FRET ratio. Inositol monophosphatase 1 (Rattus norvegicus), P97697; active means well fitted curve in the direction sought with a large enough effect in the signal ratio, not every such curve was filed as active; inconclusive means small, poorly fitted or top-dose-only effect, or a change in a side signal; inactive means no such curve, though single readings can be large or run the other way; the % refers to the signal ratio;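 further: cells stimulated with carbachol in lithium chloride buffer; higher means more IMPase inhibition seen as more IP1 and lower FRET ratio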
Target sequence (P97697 whole entry, looked up): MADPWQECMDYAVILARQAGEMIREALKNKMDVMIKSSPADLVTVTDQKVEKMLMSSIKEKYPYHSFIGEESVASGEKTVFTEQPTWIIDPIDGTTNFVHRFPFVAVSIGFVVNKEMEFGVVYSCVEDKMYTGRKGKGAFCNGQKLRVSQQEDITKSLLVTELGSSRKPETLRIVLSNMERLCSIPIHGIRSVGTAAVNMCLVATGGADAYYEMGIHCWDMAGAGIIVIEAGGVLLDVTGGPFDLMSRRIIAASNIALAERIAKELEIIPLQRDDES
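Cellular IMPase inhibition is scored as a rise in cytosolic IP1, detected by competitive TR-FRET between d2-labelled IP1 and a europium anti-IP1 antibody. M1-expressing CHO cells were stimulated with carbachol for 30 min at 37C, with lithium (50 mM LiCl) present in the buffer.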
12-hLO inh = qHTS Assay for Inhibitors of 12-hLO (12-human lipoxygenase); Polyunsaturated fatty acid lipoxygenase ALOX12 (Homo sapiens), P18054; purified 12-hLO, xylenol orange hydroperoxide absorbance; Potency, µM (doses to about 57.1 µM), actives largely listed as inhibitors; 150,000 tested, 0.12% active; AID 1452, 2008; further: nearly all actives have a fitted effect of over 55% in size
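Xylenol orange chromogenic assay: hydroperoxide from 12hLO oxidises Fe(II), giving red-shifted Fe(III)-XO absorbance. Conditions: 150 nM enzyme, 40 uM arachidonic acid, 25 mM Hepes pH 7.0, 0.01% Triton X-100, 30 min, room temperature.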
Each line names hits and unclear results; the compound was inactive in the other large screens. Rows were chosen to be rich in hits. Some 5.4% of all compounds tested hit in one or more screens of this group. Unless noted, the call rests on the fitted dose curve; in most records, active means well fitted curve in the direction sought with a large enough effect; inconclusive means small, poorly fitted or top-dose-only effect, or another doubt; inactive means no such curve, though single readings can be large; an effect the other way counts as inactive or inconclusive.

Cc1ccccc1Nc1c(-c2ccc(Br)o2)nc2ccc(Cl)cn12	none (no result: IMPase Li inh, HPGD inh, ALOX15B inhib, PNC inhibitor, 12-hLO inh)
NC(=O)[C@@H]1CCCN1	none (no result: PNC inhibitor, IMPase inh)
O=C(CSc1ncc(-c2ccccc2)[nH]1)Nc1cccc(Br)c1	none (no result: IMPase Li inh, HPGD inh, ALOX15B inhib, PNC inhibitor, 12-hLO inh)
Nc1c(C(=O)NCC2CCCO2)sc2nc3c(c(-c4ccco4)c12)CC/C3=C\c1ccco1 (stereo not given)	HPGD inh 20µM, PNC inhibitor inconclusive (no result: ALOX15B inhib, IMPase inh)
N#CC1=C(N)NC(SCc2ccccc2)=C(C#N)C12CCCC2	HPGD inh inconclusive, PNC inhibitor -113 (no result: ALOX15B inhib, IMPase inh)
COc1ccccc1CCNC(=O)c1ccc(C)o1	HPGD inh 8.9µM
N#C/C(=N\Nc1ccccc1Cl)C(=O)c1ccccc1	HPGD inh 28µM
COc1ccc(CCNc2oc(-c3ccco3)nc2C#N)cc1	HPGD inh inconclusive, PNC inhibitor -100 (no result: ALOX15B inhib)
COC(=O)CC(=O)Cc1nc(N)nc(Nc2ccc(C)c(C)c2)n1	PNC inhibitor -100 (no result: ALOX15B inhib)
COC(=O)C(C(=O)OC)[C@@H]1O[C@@]23COC=C[C@]2(C)[C@H]3c2ccccc21	none (no result: ALOX15B inhib, PNC inhibitor, IMPase inh, 12-hLO inh)
COc1ccc(NC(=S)NCc2ccc(S(N)(=O)=O)cc2)c(OC)c1	HPGD inh 14.1µM (no result: ALOX15B inhib)
Cc1cc(NC(=O)C(C)(C)C)no1	PNC inhibitor -84
Cc1cc(C)cc(C(=O)N(C)[C@H](Cc2ccc(-c3ccccc3)cc2)C(=O)N[C@@H](Cc2c[nH]c3ccccc23)C(=O)O)c1	ALOX15B inhib inconclusive (no result: PNC inhibitor)
O=C(NC1CCCC1)C(c1cccs1)N(Cc1ccco1)C(=O)Cn1nnc(-c2cccs2)n1 (stereo not given)	PNC inhibitor inconclusive
O=C(CCCCCN1C(=O)c2ccccc2C1=O)Nc1ccc(F)cc1	HPGD inh 18µM, PNC inhibitor -100 (no result: ALOX15B inhib)
Cc1ccc(-c2nnn(CC(=O)N(Cc3ccco3)C(C(=O)NC3CCCC3)c3cccs3)n2)o1 (stereo not given)	PNC inhibitor -100.0 (no result: ALOX15B inhib)
Brc1ccc2[nH]c3nc(SCCN4CCOCC4)nnc3c2c1	none (no result: HPGD inh, ALOX15B inhib, PNC inhibitor, IMPase inh, 12-hLO inh)
Clc1ccc(CSc2ncnc3c2ncn3[C@@H]2CCCCO2)cc1	none (no result: PNC inhibitor, IMPase inh)
CCC(C)(C)OC	none (no result: PNC inhibitor, IMPase inh)
CCN1CC(O)=C(c2nc3ccccc3s2)C1=N	HPGD inh inconclusive
Cc1cc(C)c2c(N)c(S(=O)(=O)c3ccccc3)sc2n1	HPGD inh inconclusive
O=C(O)C[C@H](Cc1ccccc1)C(=O)O	none (no result: PNC inhibitor, IMPase inh)
O=C(c1ccc(Cl)s1)N1CCCC1	HPGD inh 7.9µM
O=C(Cn1cnnn1)Nc1ccccc1Cc1ccccc1	PNC inhibitor -100.0
CCCCN1CN(Cc2ccccc2)CNC1=S	PNC inhibitor inconclusive (no result: ALOX15B inhib)
Nn1c(Cc2ccccc2F)nnc1SCC(=O)N1CC(=O)Nc2ccccc21	PNC inhibitor -100 (no result: ALOX15B inhib)
CCCCn1c(SCC(=O)N2CCN(c3ccccc3)CC2)nc2ccsc2c1=O	PNC inhibitor -112 (no result: IMPase Li inh, HPGD inh)
Cc1ccc(SCCNC(=S)Nc2ccccc2)cc1	ALOX15B inhib inconclusive, 12-hLO inh inconclusive
CCOc1ccc(C2C(C(=O)c3ccco3)=C(O)C(=O)N2CCN(C)C)cc1 (stereo not given)	none
O=C(N/N=C/c1ccc(Cl)cc1)c1sccc1OCc1ccc(F)cc1	PNC inhibitor -119.2
O=C(CC1COc2ccccc2O1)NCc1ccccc1 (stereo not given)	none (no result: ALOX15B inhib, IMPase inh)
O=S(=O)(NCc1ccc(F)cc1)c1ccc2c(c1)OCCO2	none
COc1ccc(/C=N/n2cc(-c3ccccc3)nc2N)cc1	PNC inhibitor inconclusive
N[C@@H](Cc1cc(I)c(Oc2ccc(O)cc2)c(I)c1)C(=O)O	none (no result: HPGD inh, ALOX15B inhib, PNC inhibitor, IMPase inh, 12-hLO inh)
Clc1ccccc1-c1nnc2sc(-c3ccncc3)nn12	none
Cc1cc(F)c(F)c(C(=O)N2CCCCC2C)c1Cl (stereo not given)	none (no result: HPGD inh, ALOX15B inhib, PNC inhibitor, IMPase inh, 12-hLO inh)
CC(=O)c1cccc(NC(=O)Nc2ccc(C(=O)N3CCCC3)cc2)c1	HPGD inh 1.12µM
CCOc1cccc2c1OC1(C)CC2NC(=O)N1c1ccc(OC)cc1 (stereo not given)	PNC inhibitor -82
Cc1cccc(N=Nc2c(C)c(C#N)c(O)[nH]c2=O)c1	none (no result: HPGD inh, ALOX15B inhib, PNC inhibitor, IMPase inh, 12-hLO inh)
Cc1ccc(NC(NC(=O)Cc2ccccc2)C(Cl)(Cl)Cl)cc1 (stereo not given)	PNC inhibitor -111 (no result: ALOX15B inhib)
Cc1ccc(C(=O)Nc2ccc3oc(-c4ccc(C(C)(C)C)cc4)nc3c2)cc1	none (no result: IMPase Li inh, HPGD inh, ALOX15B inhib, PNC inhibitor, 12-hLO inh)
Cc1ncc(COP(=O)(O)O)c(C)c1O	none (no result: PNC inhibitor, IMPase inh)
COCC(C)NC(=O)c1ccc(N(C)C)cc1 (stereo not given)	HPGD inh 22.4µM
CCCC(=O)OCCNc1cc(Sc2nccn2C)c2nonc2c1[N+](=O)[O-]	HPGD inh 28.2µM (no result: ALOX15B inhib, IMPase inh)
